Experimental data as given in PubChem BioAssay AID2517 (National Center for Advancing Translational Sciences (NCATS), 2010).
The whole screen tested about 350,000 compounds, of which about 1,200 (0.34%) were called active. Another 3% or so got no clear call; they are omitted. What follows is part of a selection rich in actives, with near analogues and random picks from the rest. Entries that show only a call come without a potency. A number with no mark means an inactive call. Calls follow the shape of the dose curve; as a rule, active = well fitted inhibition curve with a large enough effect; inconclusive = small, poorly fitted or top-dose-only effect; inactive = no such curve, though single readings can be large or run the other way.

Each molecule was assayed against DNA repair nuclease/redox regulator APEX1 (Homo sapiens) (UniProt P27695) (assay: qHTS Assay for Inhibitors of the Human Apurinic/apyrimidinic Endonuclease 1 (APE1)). Details: recombinant APE1, TAMRA/BHQ-2 abasic DNA cleavage fluorescence; activity change, negative = inhibition: at 65.8 µM (top of the series).
Procedure, shortened: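 Incision of a quenched TAMRA/BHQ-2 THF abasic-site duplex (50 nM) by 0.75 nM APE1, after 15 min compound preincubation, measured as fluorescence increase over three 60 s reads. Values normalized to buffer, DMSO and NSC13755 control wells.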
Also: nearly all actives have a fitted effect of over 55% in size.
Potency is read from the fitted curve at half-maximal effect.

Sequence of DNA repair nuclease/redox regulator APEX1 (Homo sapiens) (P27695 whole entry, looked up): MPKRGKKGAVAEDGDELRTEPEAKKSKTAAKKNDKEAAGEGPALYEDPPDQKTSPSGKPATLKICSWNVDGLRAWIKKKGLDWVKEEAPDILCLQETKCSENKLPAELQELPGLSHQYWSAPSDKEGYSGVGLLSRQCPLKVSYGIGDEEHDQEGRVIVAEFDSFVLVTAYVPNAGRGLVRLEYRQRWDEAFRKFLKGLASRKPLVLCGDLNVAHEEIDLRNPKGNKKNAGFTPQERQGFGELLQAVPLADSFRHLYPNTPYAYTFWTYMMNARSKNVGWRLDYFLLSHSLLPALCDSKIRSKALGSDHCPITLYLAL

SMILES	Potency	activity change, negative = inhibition
C=CC1=C2C=C(C3CC3)N(CC(C)C)C=C2C(=O)C(C)(OC(=O)c2ccco2)C1=O (configuration not stated)	–	-5.75% [at 12.4 µM]
CCCCC/C=C/C=C/C=O	inactive	–
CCNc1ccc(C(=O)OCC(=O)N2c3ccccc3NC(=O)C2(C)C)cc1[N+](=O)[O-]	inactive	–
COC(=O)C1(C(C)=O)CC2=CC[C@H]3C(=O)N(c4ccccc4)C(=O)[C@H]3[C@@H]2Cc2ccccc2[C@@H]1C[N+](=O)[O-] (some centres not stated)	inactive	–
C=CC(C1=CC(=O)C=CC1=O)c1ccc(O)cc1 (configuration not stated)	inactive	–
COC(=O)C1(C)C=CCN1C(=O)c1ccccc1 (configuration not stated)	inactive	–
CCOc1ccc(OCC)c(NC(=O)CCS(=O)(=O)c2ccc(C)cc2)c1	inactive	–
COC(=O)C1(C)C=CC2(CCCCC2)N1C(C)=O (configuration not stated)	inactive	–
CCOC(=O)C(Cc1ccccc1)NC(=O)CCC(=O)c1ccc(OC)cc1 (configuration not stated)	inactive	–
CNS(=O)(=O)c1cccc(C(=O)OCC(=O)N2c3ccccc3NC(=O)C2(C)C)c1	15 µM (active)	–
C/C(CCN1CCCCc2nc(C)c(C)cc21)=N\O[C@@H](C)c1cn([C@@H]2COC[C@@H]2O)nn1	–	11.9% [at 12.4 µM]
O=C(CCS(=O)(=O)c1ccc(Br)cc1)NCCc1ccc(Cl)cc1	inactive	–
COC(=O)CC1c2ccccc2C(Cc2ccc(OC)cc2)=C(C)N1C(=O)OC (configuration not stated)	–	-8.37% [at 12.4 µM]
C[C@H]1Cc2c(-c3ccccc3)nc3c(c2CO1)CN(C(=O)C1CC1)CC3	–	-1.16% [at 12.4 µM]
Cc1ccc(CNc2ccc(N3CCN(C(=O)OC(C)(C)C)CC3)cc2)cc1	inactive	–
CC(C)CO	inactive	–
OC[C@H]1O[C@@H](n2cnc3c(NC4CCCC4)ncnc32)[C@H](O)[C@H]1O	inactive	–
Cc1cc(C(=O)OCC(=O)N2c3ccccc3NC(=O)C2(C)C)c(C)n1-c1ccccc1	inactive	–
COc1ccccc1CNc1ncnc2ccc(-c3c(C)noc3C)cc12	inactive	–
C[C@H]1CCC[C@@]2(C)CCCC[C@]12O	inactive	–
COc1cc([C@H](Cc2ccccc2)NC(C)=O)oc(=O)c1	28.2 µM (active)	–
COc1cccc(Cn2c(=O)cnc3cncnc32)c1	inactive	–
N#Cc1ccc(CN2CCCC3(CCN(C(=O)c4ccco4)CC3)C2)cc1	inactive	–
CN1CCN2c3ccccc3Cc3ccccc3[C@@H]2C1	inactive	–
COc1ccc(OC)c(NC(=O)N[C@H](Cc2ccccc2)C(=O)NN)c1	inactive	–
COc1ccc(Cl)cc1NC(=O)CCS(=O)(=O)c1ccc(Br)cc1	11.9 µM (active)	–
Cc1csc(-c2coc3cc(O[C@@H]4O[C@H](CO)[C@@H](O)[C@@H](O)[C@H]4O)ccc3c2=O)n1	inactive	–
